Only some compounds are listed: those with a hit (about 6.2% of all), similar ones and a draw of the others.
SUMO Mot1 rescue = inhibitors of SUMOylation pathway: yeast Mot1-301 growth rescue; S. cerevisiae Mot1-301 growth rescue, ATP luminescence, 38.5C; percent above DMSO median, 100 means doubled; growth rescue, % at 18.8 µM; actives 1% (n = 320,000);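 active = every valid replicate shows activation above 250% relative to neutral control wells; inactive = the rest, any valid replicate at or below 250%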
NR3A LBD binder = modulates the human NR3A ligand-binding domain | actives 2.5% (n = 340,000) | Tm shift relative to glycine control, % at 25 µM | AID 1259313 | NR3A LBD differential scanning fluorimetry, Tm shift; 0% = protein alone, 100% = glycine-bound protein;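 active = melting temperature shift of at least 10% of the positive control shift, at one fixed dose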
AI-2 QS modul = Vibrio harveyi AI-2 quorum sensing modulation. Vibrio harveyi JMH597 AI-2 luminescence/OD600 ratio, 9 h; stronger effect = lower value; strain lacks LuxN and CqsS sensors; 0 = neutral-control median. actives 0.4% (n = 300,000). activity change, % at 7.5 µM; in the data active = activity change below about -75%, passing the limit was not always enough;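 note: luminescence divided by OD600 gain over 9 h not by final OD600 alone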
AHR activator = human AHR activation; P35869; AHR-responsive luciferase reporter cells, luminescence; activation, % at 5 µM; actives 2.5% (n = 320,000); AID 2796; in the data active = activation above about 47%
Target sequence (P35869 whole entry, looked up): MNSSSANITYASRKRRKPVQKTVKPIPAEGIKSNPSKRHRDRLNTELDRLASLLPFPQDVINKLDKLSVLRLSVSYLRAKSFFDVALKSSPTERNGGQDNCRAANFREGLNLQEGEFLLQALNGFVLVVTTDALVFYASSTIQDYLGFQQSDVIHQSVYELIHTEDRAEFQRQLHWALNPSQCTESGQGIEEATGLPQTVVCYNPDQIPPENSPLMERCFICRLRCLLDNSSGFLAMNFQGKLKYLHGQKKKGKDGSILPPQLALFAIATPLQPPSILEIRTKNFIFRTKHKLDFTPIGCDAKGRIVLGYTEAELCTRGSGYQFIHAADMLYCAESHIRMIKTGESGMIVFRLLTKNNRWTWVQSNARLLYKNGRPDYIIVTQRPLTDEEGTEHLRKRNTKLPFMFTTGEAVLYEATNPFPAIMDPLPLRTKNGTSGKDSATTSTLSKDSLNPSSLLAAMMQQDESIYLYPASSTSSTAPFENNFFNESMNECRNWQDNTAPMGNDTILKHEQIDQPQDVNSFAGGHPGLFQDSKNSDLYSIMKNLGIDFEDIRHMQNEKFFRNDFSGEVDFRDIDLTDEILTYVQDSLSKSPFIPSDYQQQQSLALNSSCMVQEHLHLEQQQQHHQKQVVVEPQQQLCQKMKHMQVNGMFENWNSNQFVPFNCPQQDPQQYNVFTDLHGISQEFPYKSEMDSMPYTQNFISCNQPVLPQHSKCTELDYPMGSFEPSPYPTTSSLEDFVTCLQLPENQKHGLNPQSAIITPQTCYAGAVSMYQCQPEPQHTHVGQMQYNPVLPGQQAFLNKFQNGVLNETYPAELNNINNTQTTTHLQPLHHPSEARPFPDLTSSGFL
H9c2 protect = protects H9c2 cardiomyocytes from peroxide injury; H2O2 injury protection, ATPLite, 2 h; protection from H2O2 cell death, % at 20 µM; actives 0.63% (n = 360,000); AID 588492;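 active = compounds giving at least 50% protection of heart cells from peroxide-induced death in the single-dose screen, raw or plate-pattern-corrected value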
NTR1 agonist = NTR1 (human) agonism | P30989 | NTR1-U2OS beta-arrestin-GFP spot imaging, agonist mode | activation, % at 20 µM | actives 0.17% (n = 330,000) | AID 493036;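 active = activation at or above 40% of the spot to cytoplasm intensity ratio, with at least 20 cells analyzed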
Of the large screens only hits and unclear results are named; the others gave an inactive call.

Cc1onc(-c2ccccc2Cl)c1C(=O)NCc1nnnn1-c1ccc(F)c(F)c1	none (no result: SUMO Mot1 rescue, NR3A LBD binder, AI-2 QS modul, AHR activator, NTR1 agonist)
O=C(NCCCNC(=O)c1ccc(-c2cccc(Cl)c2)o1)c1cnccn1	none
O=C(Nc1ccc([N+](=O)[O-])cc1)C(=O)Nc1cccc(C(=O)O)c1	none
Fc1ccc2nc(Nc3nc4c(F)cc(F)cc4s3)sc2c1	NR3A LBD binder 34.3 (no result: NTR1 agonist)
COc1cccc2sc(Nc3nc(-c4cc5ccccc5oc4=O)cs3)nc12	NR3A LBD binder 20 (no result: NTR1 agonist)
On1cnnc1-c1ccccc1	NR3A LBD binder 11
CN(C)S(=O)(=O)c1ccc(N2CCCC2)c(C(=O)N2CCN(S(=O)(=O)c3ccc(F)c(F)c3)CC2)c1	none (no result: SUMO Mot1 rescue, AI-2 QS modul, AHR activator, NTR1 agonist)
C=CCn1c(SCC(=O)N2CCC(C)CC2)nc2c([nH]c3ccccc32)c1=O	none (no result: SUMO Mot1 rescue, NR3A LBD binder, AI-2 QS modul, AHR activator, NTR1 agonist)
COc1ccccc1-c1sc2ccccc2c1-c1ccc(O)cc1	none (no result: AI-2 QS modul)
O=C(NNC(=S)NC(=O)c1cccs1)c1ccc(NC(=O)c2ccccc2)cc1	NR3A LBD binder 23
CCOc1ccc(N2CC(C(=O)Nc3ccncc3)CC2=O)cc1 (stereo unspecified)	none
C[C@@H]1CN([C@@H](C)CO)C(=O)Cc2cc(NC(=O)Nc3ccc(C(F)(F)F)cc3)ccc2O[C@@H]1CN(C)S(=O)(=O)c1ccc(Cl)cc1	NR3A LBD binder 14.0 (no result: AI-2 QS modul)
CC(=S)/C=C1\Sc2ccccc2N1C	none
Cc1cc(OCc2cc(C(=O)N(Cc3nccn3C)C(C)C)no2)cc(C)c1Cl	none
FC(F)Oc1ccc(NC(=S)NCc2ccccc2)cc1Cl	none
COC(=O)c1ccc(N2CCCCC2)c(NC(=O)c2ccco2)c1	none
Cc1ccc(NS(=O)(=O)c2cc(NC(=O)c3ccc4c(c3)NC(=O)CS4)ccc2C)c(C)c1	NR3A LBD binder 22
CN1CCN(Cc2nc3c(c(=O)n(C)c(=O)n3C)n2CCCc2ccccc2)CC1	none
CN(CC(=O)Nc1ccc(F)cc1)C(=O)c1ccc(OCc2cn3ccccc3n2)cc1	none (no result: AI-2 QS modul)
O=S(=O)(Nc1ccccc1)c1ccc(-c2csnn2)cc1	none
COc1ccc(O)c(CNn2c(-c3ccc(Br)cc3)nc3ccccc3c2=O)c1	AHR activator 61.6, H9c2 protect 50.2
Cc1nc2ccccc2c(=O)n1CCCN1CCOCC1	none (no result: AI-2 QS modul)
Cc1ccc(Cn2c(C(CO)Nc3nc(-c4ccc(Cl)c([N+](=O)[O-])c4)cs3)nc3ccccc32)cc1 (stereo unspecified)	NR3A LBD binder 26
O=C(/C=C/c1ccccc1)NC(=S)NNC(=O)Cc1cccs1	AHR activator 49
Cc1ccccc1NC1=C/C(=N\S(=O)(=O)c2cccs2)c2ccccc2C1=O	NTR1 agonist 40
COc1cccc(NC(=O)Nc2cc(Cl)ccc2C)c1	NR3A LBD binder 21
O=C(c1ccc(C(=O)N2CCCc3ccccc32)s1)N1CCCc2ccccc21	none
Cc1cccc(CN(C)C[C@H]2OCc3cnnn3CCCC(=O)N([C@H](C)CO)C[C@@H]2C)c1	none (no result: SUMO Mot1 rescue, NR3A LBD binder, AI-2 QS modul, AHR activator, NTR1 agonist)
O=C1NC[C@H](Cc2ccccc2)N(C[C@@H]2CCCN2C[C@H](Cc2ccccc2)N2C[C@H](Cc3ccccc3)N(CCc3ccccc3)C(=O)C2=O)C1=O	none (no result: SUMO Mot1 rescue, NR3A LBD binder, AI-2 QS modul, AHR activator, NTR1 agonist)
C=CCn1c2ccccc2c2nnc(SCN3C(=O)c4ccccc4C3=O)nc21	AHR activator 78
O=C(Nc1nc2ccccc2s1)c1cc(-c2ccco2)nc2ccccc12	AHR activator 55.6
On1onc2c3cc(-c4ccccc4)nc3ccc21	NR3A LBD binder 37 (no result: AI-2 QS modul)
Cc1ccc2c(c1)N(CC(=O)N1CCCC1)C(=O)c1cccnc1O2	none
O=C(COC(=O)c1ccccc1SCC(=O)N1CCCC1)NCc1ccccc1	none
O=C(Nc1cccc(F)c1)C1CCN(C(=O)c2ccc(Cl)cc2)CC1	NR3A LBD binder 12
CC(C)(C)c1nnc(NC(=O)COc2ccc3c(c2)OCO3)s1	AHR activator 60
CCCN(CCC)CCCNC(=O)Cn1cnc2sc(C)c(S(=O)(=O)N3CCOCC3)c2c1=O	none
O=C(Cn1c(C(F)(F)F)nc2ccccc21)N=Nc1c(O)[nH]c2ccc(Br)cc12	NR3A LBD binder 10
O=C(COc1ccc2ccccc2c1)Nc1ccc(Br)cc1C(=O)O	none (no result: NTR1 agonist)
Nn1c(SCC(=O)Nc2ccc(F)cc2)nnc1-c1ccccn1	AHR activator 48
COc1ccc([N+](=O)[O-])cc1C(=O)Nc1ccc(Cc2ccncc2)cc1	AHR activator 72
O=c1c2ccccc2nc(SCc2ccc([N+](=O)[O-])cc2)n1-c1ccc(Cl)cc1	none
COc1ccc(C(=O)/C=C2\Sc3ccccc3N2C)cc1	AHR activator 50.4
COCCCNCCOc1ccc(C(C)(C)c2ccccc2)cc1	SUMO Mot1 rescue 824.2
COc1ccc(C(=O)NCCCNC(=O)c2ccc(C)nc2)cc1	none
COc1cc(OC)c(NS(=O)(=O)c2cc(Br)cnc2N)cc1Cl	none
Cc1ccc(C(=O)NCC(=O)N2CCCCCCC2)cc1C	none (no result: AI-2 QS modul)
O=C(N/N=C/c1ccc[nH]1)c1cc(-c2ccc(Cl)cc2)nc2ccccc12	AHR activator 49
Nc1nc2ccccc2n1/N=C/c1ccc(-c2ccccc2)o1	NR3A LBD binder 30
OCC1(CO)COC(CCc2ccccc2)=N1	none
Cc1ccc(NC(=O)Cn2ccnc2)cc1C	AHR activator 58.7
COc1ccc(-c2c/c(=N\c3nc(-c4ccccc4)c(C)s3)c3ccccc3o2)cc1O	NR3A LBD binder 15 (no result: SUMO Mot1 rescue)
Nc1nnnn1/N=C/c1ccccc1OCc1ccc(Cl)cc1Cl	AHR activator 72.7
COc1ccc(CNCc2cc3c(C(C)(C)C)nn(-c4ccccc4)c3[nH]c2=O)cc1	none
CC(O)(CC(=O)CC(=O)c1ccccc1)c1ccccc1 (stereo unspecified)	none (no result: SUMO Mot1 rescue, AI-2 QS modul, AHR activator, NTR1 agonist)
Cc1ccc(C(=O)NC2CCCCCCC2)cc1S(=O)(=O)N1CCOCC1	NR3A LBD binder 33.7 (no result: SUMO Mot1 rescue, AI-2 QS modul, AHR activator)
COc1cc(NS(=O)(=O)c2ccc(NC(=O)/C=C/c3cccc([N+](=O)[O-])c3)cc2)ncn1	AHR activator 104
CN(C)c1ccc2nc3ccc(=O)cc-3sc2c1	none (no result: SUMO Mot1 rescue, NR3A LBD binder, AI-2 QS modul, AHR activator, NTR1 agonist)
CCS(=O)(=O)Nc1ccc(-c2cc(-c3ccccc3)c3cc(C)ccc3n2)cc1	NR3A LBD binder 10 (no result: NTR1 agonist)
CCc1cc(=O)oc2cc(OC(=O)c3ccco3)ccc12	NR3A LBD binder 476
C/C(=N\Nc1ccc(S(=O)(=O)N2CCCCC2)cn1)c1cccc(Br)c1	none (no result: AI-2 QS modul)
CCc1ccccc1NC(=O)CSc1nc2n[nH]c(C)c2c(=N)n1-c1ccc(OC)cc1	none (no result: SUMO Mot1 rescue, AI-2 QS modul, AHR activator, NTR1 agonist)

Screens from PubChem.
